Z-score data for 30 sequences are collected here from PubChem BioAssay AID1508600 (Functional Genomics Laboratory (NCATS/FGL), 2020).

Out of some 53,000 sequences screened, about 3,700 (7%) were called active. The full list was thinned out, with actives kept by preference. Unmarked numbers belong to inactive results.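 Rule for the calls: active = gene knockdowns whose robust z-score for IL-1 alpha signal is at least 2 or at most -2, so actives lie on both sides; inactive = the rest.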

The assay in a line: Components of the Cytosolic LPS Sensing Pathway: Gene Identification via Genome-wide siRNA Screen.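 Note: robust z of the log signal after scaling to non-targeting control siRNA wells of the plate.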 Particulars: RAW264.7 macrophages, IL-1a HTRF, actives lie on both sides, screened at 100 nM (by protocol), cells primed 5 h with Pam3CSK4 first. The gist of the method:
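Read-out: IL-1a HTRF on supernatant, divided by plate negative-control median ×100, log-transformed and converted to robust z-score. Cells were RAW264.7 given 100 nM siRNA, Pam3CSK4-primed 5 hours, then LipidA-transfected 24 hour.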
On the technique in general: In TR-FRET formats the signal depends on donor and acceptor labels being close together.
In the case of GGCUAUACCUUGGUAGAUATT against Parvg, the z-score is -1.19.

Take GGCACUCCUCUUUGUUUUCTT against Olfr414: the z-score is -1.82. Then CCCUUUUGUUUAGCUGAUCTT against Glrp1, with -2.14 (active); and CCAUUAUCCUGGUGUGUAUTT against Olfr1362, with -0.0735. With GGACACAGGGUCUCUUACATT against Msrb2, the z-score was -1.25. As for GCAUGUAGUUCAUCAGUACTT against Tubgcp5, the figure is 0.874; as for GGAGAAACCAGGAUCUAUUTT against Rnf14, 2.22 (active); as for CGUUGCUGUUGUGGUCUUGTT against Olfr1232, -2.71 (active). Then GGACACCUGAUUUUCUUCUTT against Slc41a3, with -0.364; and GGAAAAUUCAGUUUAAUCCTT against Glt8d1, with 0.438. As for GGACUUAAGUACAAAGAUCTT against Sap18, the figure is 1.46.

Consider GGAAGACCCUAAUCUAGUCTT against Cox5b, for which the z-score is 2.1 (active). Then “GGAUUGAGUCCUAUGAAGGTT against Stard3nl”, with -1.09.

As to GAGCAUCCGCUACUUGGUATT against Nmnat1, the z-score is 0.0484.

As to CGGCAGAUGCAUUCAGGAUTT against Ccdc125, the z-score was 0.0172. Regarding GGAGGAUCUUGAGUUGGAGTT against Nupr1l, the z-score is 2.32 (active). Then GGCUUAUAUCUGAUUGAUGTT against Rom1, with -1.17; and GGAGAAAUGUCAGUGCGAUTT against Mlc1, with 0.431; and GGGACUUCAGACAGUUAUCTT against Ess2, with 1.69.

Take GCCACAGAGCUAGACUGUCTT against Wdr86: the z-score was 0.241. Then GGAUGGAGAGAUAAGAAAATT against Lmntd1, with -0.572.

Consider GGAGGGAGCAGAUUGAAACTT against Eri2, for which the z-score was -0.281.

Turning to GCUAUGUGGGAAGUUUCAUTT against Tmem263, the z-score is 0.924. Then GGAUUAGAAUGUCAUGUCUTT against Ddx20, with -1.28; and CCCAGGUAGUAUACAAGGUTT against Pcdh1, with 2.42 (active); and CGAAAAAAAUCCAAGUCAATT against Akap12, with -0.28. In the case of GGUCAUCCGAUGCUUUGUATT against 4930515G01Rik, the z-score was -0.513. Then CCACGUAUUGUUAGUAGAATT against Ei24, with 0.251. Then GGAGUUCAUUGAUCAUUCUTT against Ndufb5, with 2.21 (active); and GGACAAGAUGAUCUGCCUATT against Lrrc8a, with 0.722.
